# In PubChem BioAssay AID798 (PCMD, 2007):
# About 300 (0.14%) of roughly 220,000 compounds were called active. The sample as a whole holds a higher share of actives than the screen did. Unmarked numbers belong to inactive results.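 How the source made its calls: active means inhibition of at least 40%; inactive means inhibition below 40%.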 Where a SMILES comes first, the peptide text is derived from it. The star is where a group is joined. OPac = O=C(CO*)c1ccccc1; Bz = O=C(c1ccccc1)*
# Molecular target: Coagulation factor XI (Homo sapiens) (UniProt P03951)
# Assay: factor XIa enzyme inhibition, large library – biochemical, 1536-well, primary screen (AID 798);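 further: fluorescence of freed AMC excited at 355 nm; 0% = enzyme without compound and 100% = no enzyme blank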
# Conditions: purified FXIa, Boc-Glu-Ala-Arg-AMC fluorogenic substrate; at 5 µM; hits give high values
# Sequence of Coagulation factor XI (Homo sapiens) (P03951 19-387 limits assumed): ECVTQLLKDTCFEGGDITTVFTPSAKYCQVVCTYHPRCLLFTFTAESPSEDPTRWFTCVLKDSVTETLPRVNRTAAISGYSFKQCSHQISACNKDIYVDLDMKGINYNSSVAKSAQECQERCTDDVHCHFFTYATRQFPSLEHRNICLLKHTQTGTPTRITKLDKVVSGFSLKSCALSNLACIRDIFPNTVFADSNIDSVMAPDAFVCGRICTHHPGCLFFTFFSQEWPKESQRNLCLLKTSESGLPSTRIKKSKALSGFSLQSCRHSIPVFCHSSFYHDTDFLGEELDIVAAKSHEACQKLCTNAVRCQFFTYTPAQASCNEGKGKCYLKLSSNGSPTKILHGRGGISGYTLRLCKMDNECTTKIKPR
# Sequence of Coagulation factor XI (Homo sapiens) (P03951 388-625 limits assumed): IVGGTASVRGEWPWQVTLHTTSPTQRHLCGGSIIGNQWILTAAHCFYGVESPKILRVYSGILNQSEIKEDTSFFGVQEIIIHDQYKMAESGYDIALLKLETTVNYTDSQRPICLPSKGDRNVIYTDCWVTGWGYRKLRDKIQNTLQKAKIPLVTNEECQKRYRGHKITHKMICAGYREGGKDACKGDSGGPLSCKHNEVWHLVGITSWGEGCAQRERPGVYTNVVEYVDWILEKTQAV
row,SMILES,inhibition
1,COC(=O)Cc1[nH]n(-c2nc3ccccc3s2)c(=O)c1C(C)=Nc1ccc(OC)cc1,2.75%
2,N#C/C(=C/c1cccc([N+](=O)[O-])c1)c1nnc2n1CCCCC2,0.95%
3,COc1cc(/C=C2/C(=O)ON=C2C)ccc1OCc1cccc(F)c1,-3.35%
4,Cc1cnc(NC(=O)c2ccccn2)s1,-1.62%
5,O=c1nc(N/N=C/c2ccco2)cn[nH]1,-0.64%
6,O=C(CCN1CCN(C/C=C/c2ccccc2)CC1)Nc1cccc(F)c1,-3.15%
7,COc1ccc(OC)c(Cc2nnc(CCC(=O)NC3CCCC3)o2)c1,4.91%
8,COc1ccc(CN2C(=O)CC(Cc3ccc(C)cc3)C2=O)cc1OC (stereo unspecified),16.3%
9,CCOC(=O)C1=C(C)N=C2c3ccccc3C(=O)C2C1c1ccc(Br)cc1 (stereo unspecified),5.54%
10,C#CCOCCOCCOCCNc1nc(N2CCN(C(=O)[C@H](CCC(=O)O)n3cc(C(N)CO)nn3)CC2)nc(N2CCN(C(=O)[C@H](CCCCN)n3cc(C(N)CC(C)C)nn3)CC2)n1 (stereo partly specified),0.58%
11,CCc1ccc(Oc2coc3cc(OC(=O)c4cc5ccccc5oc4=O)ccc3c2=O)cc1,-3.61%
12,CCc1cccc(CC)c1NC(=S)Nc1ccc2cn[nH]c2c1,0.17%
13,CCC1SC(CC)C(=O)N(CC(=O)NC2CCCCC2)C1=O (stereo unspecified),26%
14,O=C(Nc1ccc(Cl)cc1)Nc1ccc(C(=O)N2CCOCC2)cc1,4.9%
15,O=C(CCl)Nc1ccc(Sc2ccc(NC(=O)CCl)cc2)cc1,-1.76%
16,Cc1c(Cl)cccc1NC(=O)Nc1ccc(C(=O)N2CCCC2)cc1,18.9%
17,Cc1cc(NC(=O)c2cccc(N3C(=O)CCC3=O)c2)no1,7.9%
18,CC(C(=O)NCC1CCCCC1)N(C)Cc1cccc(Cl)c1 (stereo unspecified),0.53%
19,OC(c1nc2ccccc2[nH]1)C(O)C(O)C(O)c1nc2ccccc2[nH]1 (stereo unspecified),1.7%
20,COC(=O)c1ccc(S(=O)(=O)NCc2ccccc2)n1C,13.2%
21,O=C(CC(NC(=O)c1ccccc1)c1ccccc1)Nc1ccc(F)c(F)c1 (stereo unspecified),-2.03%
22,Cc1ccc(C(=O)Nc2ccc(C)c(S(=O)(=O)N(C)C)c2)s1,6.45%
23,Cc1ccc(C(=O)NNC(=O)OC(C)(C)C)c(Cl)c1,8.12%
24,O=C(CSc1ncn[nH]1)Nc1nc(-c2cccc([N+](=O)[O-])c2)cs1,-0.78%

row,SMILES,inhibition
1,C[N+]1(CC(O)COc2ccccc2)CCN(C(=O)c2ccc([N+](=O)[O-])cc2)CC1 (stereo unspecified),0.51%
2,Cc1ccc(NCc2n[nH]c(=S)n2-c2ccccc2)cc1Cl,0.9%
3,Cc1nnc(NCCO)c2ccccc12,6.13%
4,COc1ccccc1-n1c(C)nc2cc(C(=O)NCc3ccc4c(c3)OCO4)ccc21,1.71%
5,CCN=c1sc(C(=O)Nc2ccccc2)c(C)n1CC,-2.02%
6,Cn1c(SCC(=O)N2CCOCC2)nnc1-c1ccc2ncccc2c1,4.39%
7,Cn1cnc(S(=O)(=O)Nc2ccc3c(c2)OCCO3)c1,3.26%
8,Cc1ccc(NC(=O)NC(=O)CSc2nnc(-c3ccc(OC(F)F)cc3)n2N)c(C)c1,3.67%
9,CCCCCC(=O)Nc1ccc(S(=O)(=O)Nc2ccc(Cl)nn2)cc1,-12.1%
10,C[C@H](NC(=O)c1nc[nH]c1C(=O)N[C@@H](C)C(=O)OC(C)(C)C)C(=O)OC(C)(C)C,1.92%
11,Cc1cc(C(=O)OCC(=O)Nc2nnc(C(C)C)s2)c2ccccc2n1,-3.05%
12,O=C(Cc1ccc(F)cc1)N1CCN=C1SCc1cccc([N+](=O)[O-])c1,-3.4%
13,Cc1ccc(S(=O)(=O)N2CCN(CC(=O)N/N=C/c3cc([N+](=O)[O-])ccc3Cl)CC2)cc1,3.33%
14,COc1ccc(OCc2n[nH]c(=S)n2N)cc1,-0.79%
15,Cc1nc(N)[nH]c(=O)c1Oc1cccc(C(F)(F)F)c1,-2.42%
16,Cc1ccccc1CN1C[C@@H]2C[C@@H](c3ccc4nsnc4c3)N3CCC[C@@]23C1=O,2.82%
17,O=C(NCc1ccc(F)cc1)C1CCC(CNc2c(N3CCOCC3)c(=O)c2=O)CC1 (stereo unspecified),1.9%
18,CN1CCN(C(=O)CCc2ncc(C(F)(F)F)cc2Cl)CC1,7.14%
19,O=C(NC(=O)c1cc(OCC(F)(F)F)ccc1OCC(F)(F)F)Nc1ccccc1,10.4%
20,CCSC1=NCCN1C(=O)c1ccc(S(=O)(=O)N(CC)CC)cc1,-2.2%
21,CCOC(=O)C1CCN(C(=O)Nc2cccc(OC)c2)CC1,-1.56%
22,CC(C)(C)NC(=O)CSC(=Nc1ccccc1F)NC#N,7.8%
23,CC(NC(=S)NNS(=O)(=O)c1ccc(C(C)(C)C)cc1)c1ccccc1 (stereo unspecified),-2.57%
24,CC(C)(C)NC(=O)C(=O)NN=C1CCCCCCC1,-1.87%

row,SMILES,inhibition
1,COCCn1c(N)c(N(Cc2ccccc2)C(=O)C2CCCCC2)c(=O)[nH]c1=O,-2.52%
2,Cc1ccc(C(=O)Cn2cc([N+](=O)[O-])nc2C)cc1,2.54%
3,Cc1nc2cc(NC(=O)Nc3cccc(F)c3)ccc2n1C,43.8% (active)
4,Cc1cccc(Oc2c([N+](=O)[O-])c(=O)n(C)c3ccccc23)c1,-4.16%
5,Cc1cccc2c1-c1sc(C(=O)NCCCN3CCc4ccccc4C3)cc1CO2,-4.99%
6,COc1ccccc1CN(C)c1nnnn1-c1ccccc1,-0.22%
7,COC(=O)c1sccc1NN1C(=O)c2ccccc2C1=O,0.85%
8,COC(=O)c1sccc1-n1cccc1C(=O)C(=O)N1CCCCC1,0.21%
9,Cc1cc(C)nc(-n2ncc3c2CC(c2ccc(C(C)C)cc2)CC3=O)n1 (stereo unspecified),4.85%
10,NC(=O)COC(=O)c1cc(S(=O)(=O)N2CCN(c3ccccc3)CC2)ccc1Cl,-1.04%
11,CC(=O)NC1(c2ccc(F)cc2)CCN(C(=O)c2c(F)cccc2F)CC1,-6.45%
12,O=C(COc1ccc(Cl)cc1[N+](=O)[O-])N1CCCCC1,-5.02%
13,S=c1nc2ccccc2c2nc(-c3cccnc3)[nH]n12,-1.46%
14,COc1c(C)cc(C(=O)C2CCCN(S(=O)(=O)c3c(C)noc3C)C2)cc1C (stereo unspecified),102% (active)
15,C/C=C(/C)C(=O)O[C@@H]1c2cc3c(c4c2[C@@]2(CO4)C(=O)C(OC)=C(OC)C=C2C[C@@H](C)[C@H]1C)OCO3,0.96%
16,Cc1cccc(N(C(=O)Cc2cccs2)C(C(=O)NCc2ccco2)c2ccncc2)c1 (stereo unspecified),-1.59%
17,CCC(C)c1ccc(NC(=S)NCc2ccccn2)cc1 (stereo unspecified),-2.96%
18,O=C(NCc1cccs1)c1cc(-c2ccccn2)nc2ccc(Br)cc12,-1.15%
19,COc1cc(-c2nnn(CC(=O)NCc3ccccc3)n2)cc(OC)c1OC,3%
20,C/C(=N/NC(=O)CC(=O)N/N=C(\C)c1ccc([N+](=O)[O-])cc1)c1ccc([N+](=O)[O-])cc1,0.21%
21,O=C(N/N=C/c1cc2c(cc1Br)OCO2)C1COc2ccccc2O1 (stereo unspecified),-10.7%
22,CCCCOc1ccc(C(=O)N/C(=C/C=C/c2ccccc2)C(=O)N2CCOCC2)cc1,5.26%
23,CNc1ccc([N+](=O)[O-])cc1C(=O)O,-2.33%
24,CCOc1cc2c(Cl)ncnc2c(OCC)c1OCC,-5.65%

row,SMILES,inhibition
1,CCOC(=O)COc1cc(O)c2c(=O)cc(-c3ccccc3)oc2c1,45% (active)
2,CN(CCc1ccccn1)C(=O)CCC1CCCN(Cc2ccccc2OC(F)F)C1 (stereo unspecified),-3.18%
3,CC(C)(C)CC(C)(C)NCC(O)COCCOc1ccc(Br)cc1 (stereo unspecified),1.54%
4,Cc1ccc(C(=O)COC(=O)c2cccc(N3C(=O)c4c(C)nc5ccccc5c4C3=O)c2)cc1C,8.56%
5,C/C(=N/O)c1ccc(N2C(=O)C3C4C=CC(C3C2=O)C2C3C(=O)N(c5ccc(/C(C)=N/O)cc5)C(=O)C3C42)cc1 (stereo unspecified),-1.59%
6,O=C(CNC(=O)c1ccccc1)NCC(=O)OCC(=O)c1ccccc1 (Bz-Gly-Gly-OPac),-1.35%
7,CN(C)/N=C/c1cc(Cl)cc([N+](=O)[O-])c1O,2.99%
8,O=C(Nc1cccc(O)c1)c1ccc(C(=O)c2ccccc2)o1,4.5%
9,O=C1N/C(=C/c2cccn2-c2ccccc2)C(=O)N1c1cccc(Cl)c1,-9.57%
10,CC(=O)NCC(=O)N1CCCC(C(=O)c2ccc3c4c(cccc24)CC3)C1 (stereo unspecified),-4.06%
11,N#Cc1ccccc1NC(=O)COc1c(Br)cc(Br)c2cccnc12,0.52%
12,COc1ccccc1NC(=O)c1cc(Cl)nc2ccccc12,-7.34%
13,C=CCN(C(=O)Nc1ccc2c(c1)nc(C)n2C)c1ccccc1,26.2%
14,COc1ccccc1-c1nnc(NC(=O)c2ccc3ncsc3c2)o1,10.2%
15,NC(=O)C1=C[C@@H](c2csc3ccccc23)C[C@@H](OCc2ccc(CO)cc2)O1,-0.4%
16,C=CC(COCc1ccccc1)N(Cc1ccccc1)S(=O)(=O)c1ccccc1Br (stereo unspecified),-5.35%
17,COc1ccc(/C=N/n2c(C)cc(C)cc2=O)cc1,44.1% (active)
18,Cc1cccc(N2CCN(Cc3nc(C4CC4)no3)CC2)n1,-4.4%
19,O=C(O)CCN=C1CCc2ccccc2N1,-7.58%
20,CC(C)C(O)C1CCN(Cc2nc(Cc3ccccc3Cl)no2)CC1 (stereo unspecified),-1.58%
21,Cc1cccc2c1N(CCOc1ccccc1)C(=O)C2=O,1.94%
22,Cc1ccc(Cl)c(OCC(=O)NN2CCN(C)CC2)c1,-0.31%
23,O=C(O)c1ccccc1OCc1ccccc1Cl,1.64%
24,CC(C)n1c(O)c(N=Nc2ccccn2)c2ccccc21,0.21%
